Reference: PubChem BioAssay
Values without a mark were called inactive. The source made the active and inactive calls. Unless noted, no stated cut-off is given here; in the data, active means inhibition above about 30%; inactive means the rest.

What was measured:
[1] = target: Nuclear receptor coactivator 3 (Homo sapiens) (UniProt Q9Y6Q9); assay: NCOA3 GAL4-fusion reporter inhibition – cell-based, luminescence, quadruplicate, confirmation (AID 588792;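 active means mean inhibition over 43.08%, the solvent-only control mean plus 3 SD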;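 further: 0% = DMSO treated cells and 100% = gossypol at 36 µM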); details: HEK293 GAL4-SRC3 luciferase reporter, at 3.6 µM, stronger effect = higher value
[2] = system: transactivating tegument protein VP16 (Human herpesvirus 1), Gal4-VP16 luciferase reporter; assay: repression of VP16-driven luciferase reporter – cell-based, luminescence, high throughput, counter-screen for SRC3 inhibitor project (AID 588794); details: mammalian cells, at 3.6 µM, stronger effect = higher value
[3] = target: Nuclear receptor coactivator 1 (Homo sapiens) (UniProt Q15788); assay: NCOA1 GAL4-fusion reporter inhibition – cell-based, luminescence, quadruplicate, confirmation (AID 588820;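 active means mean inhibition above 46.68%, the untreated control wells mean plus 3 SD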;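 further: 0% = DMSO wells and 100% = gossypol 36 µM treated wells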); details: HEK293 GAL4-SRC1 luciferase reporter, at 3.6 µM, stronger effect = higher value
[4] = repression of VP16-driven luciferase reporter – cell-based, luminescence, high throughput, counter-screen for SRC1 inhibitor project (AID 588824; in the data active means inhibition above about 25%); details: cell-based VP16 transactivation luciferase luminescence; at 3.6 µM; stronger effect = higher value

Sequence of Nuclear receptor coactivator 3 (Homo sapiens) (Q9Y6Q9 whole entry, looked up, the tested form may be a part): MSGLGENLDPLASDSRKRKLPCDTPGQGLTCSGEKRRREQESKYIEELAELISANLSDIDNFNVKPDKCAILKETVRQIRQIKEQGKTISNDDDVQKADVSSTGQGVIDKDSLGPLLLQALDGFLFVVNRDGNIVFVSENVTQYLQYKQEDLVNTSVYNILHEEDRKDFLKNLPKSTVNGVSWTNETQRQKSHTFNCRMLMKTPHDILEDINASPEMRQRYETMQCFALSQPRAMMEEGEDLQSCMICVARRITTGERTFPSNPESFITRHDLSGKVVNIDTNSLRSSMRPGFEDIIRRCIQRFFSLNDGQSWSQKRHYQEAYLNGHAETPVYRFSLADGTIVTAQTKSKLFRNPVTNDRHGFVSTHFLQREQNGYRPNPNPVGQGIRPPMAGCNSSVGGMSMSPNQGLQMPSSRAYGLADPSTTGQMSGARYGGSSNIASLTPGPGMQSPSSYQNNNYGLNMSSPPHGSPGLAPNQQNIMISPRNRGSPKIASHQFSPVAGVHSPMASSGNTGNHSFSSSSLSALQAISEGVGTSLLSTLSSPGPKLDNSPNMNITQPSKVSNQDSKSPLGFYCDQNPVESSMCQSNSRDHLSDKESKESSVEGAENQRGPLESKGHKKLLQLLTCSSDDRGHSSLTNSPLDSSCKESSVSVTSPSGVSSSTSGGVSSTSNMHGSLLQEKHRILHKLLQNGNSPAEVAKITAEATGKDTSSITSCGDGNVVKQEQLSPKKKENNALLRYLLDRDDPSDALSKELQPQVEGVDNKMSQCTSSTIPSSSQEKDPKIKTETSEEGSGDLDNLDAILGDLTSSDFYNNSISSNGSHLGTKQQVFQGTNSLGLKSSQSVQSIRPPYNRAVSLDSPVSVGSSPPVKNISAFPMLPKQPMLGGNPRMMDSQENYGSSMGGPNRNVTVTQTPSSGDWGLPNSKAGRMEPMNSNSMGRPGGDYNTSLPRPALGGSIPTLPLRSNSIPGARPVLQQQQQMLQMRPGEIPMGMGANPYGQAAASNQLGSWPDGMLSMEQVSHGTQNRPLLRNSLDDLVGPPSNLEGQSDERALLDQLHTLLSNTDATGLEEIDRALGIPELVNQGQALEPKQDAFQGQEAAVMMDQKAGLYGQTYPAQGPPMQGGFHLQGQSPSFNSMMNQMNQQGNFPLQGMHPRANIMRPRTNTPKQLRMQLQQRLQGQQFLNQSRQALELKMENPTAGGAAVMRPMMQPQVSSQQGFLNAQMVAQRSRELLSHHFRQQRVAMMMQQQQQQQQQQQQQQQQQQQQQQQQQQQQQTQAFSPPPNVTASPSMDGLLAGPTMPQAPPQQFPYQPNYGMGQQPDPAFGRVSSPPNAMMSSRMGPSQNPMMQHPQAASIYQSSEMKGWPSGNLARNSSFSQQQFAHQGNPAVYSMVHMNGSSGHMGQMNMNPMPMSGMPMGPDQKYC
Sequence of Nuclear receptor coactivator 1 (Homo sapiens) (Q15788 whole entry, looked up, the tested form may be a part): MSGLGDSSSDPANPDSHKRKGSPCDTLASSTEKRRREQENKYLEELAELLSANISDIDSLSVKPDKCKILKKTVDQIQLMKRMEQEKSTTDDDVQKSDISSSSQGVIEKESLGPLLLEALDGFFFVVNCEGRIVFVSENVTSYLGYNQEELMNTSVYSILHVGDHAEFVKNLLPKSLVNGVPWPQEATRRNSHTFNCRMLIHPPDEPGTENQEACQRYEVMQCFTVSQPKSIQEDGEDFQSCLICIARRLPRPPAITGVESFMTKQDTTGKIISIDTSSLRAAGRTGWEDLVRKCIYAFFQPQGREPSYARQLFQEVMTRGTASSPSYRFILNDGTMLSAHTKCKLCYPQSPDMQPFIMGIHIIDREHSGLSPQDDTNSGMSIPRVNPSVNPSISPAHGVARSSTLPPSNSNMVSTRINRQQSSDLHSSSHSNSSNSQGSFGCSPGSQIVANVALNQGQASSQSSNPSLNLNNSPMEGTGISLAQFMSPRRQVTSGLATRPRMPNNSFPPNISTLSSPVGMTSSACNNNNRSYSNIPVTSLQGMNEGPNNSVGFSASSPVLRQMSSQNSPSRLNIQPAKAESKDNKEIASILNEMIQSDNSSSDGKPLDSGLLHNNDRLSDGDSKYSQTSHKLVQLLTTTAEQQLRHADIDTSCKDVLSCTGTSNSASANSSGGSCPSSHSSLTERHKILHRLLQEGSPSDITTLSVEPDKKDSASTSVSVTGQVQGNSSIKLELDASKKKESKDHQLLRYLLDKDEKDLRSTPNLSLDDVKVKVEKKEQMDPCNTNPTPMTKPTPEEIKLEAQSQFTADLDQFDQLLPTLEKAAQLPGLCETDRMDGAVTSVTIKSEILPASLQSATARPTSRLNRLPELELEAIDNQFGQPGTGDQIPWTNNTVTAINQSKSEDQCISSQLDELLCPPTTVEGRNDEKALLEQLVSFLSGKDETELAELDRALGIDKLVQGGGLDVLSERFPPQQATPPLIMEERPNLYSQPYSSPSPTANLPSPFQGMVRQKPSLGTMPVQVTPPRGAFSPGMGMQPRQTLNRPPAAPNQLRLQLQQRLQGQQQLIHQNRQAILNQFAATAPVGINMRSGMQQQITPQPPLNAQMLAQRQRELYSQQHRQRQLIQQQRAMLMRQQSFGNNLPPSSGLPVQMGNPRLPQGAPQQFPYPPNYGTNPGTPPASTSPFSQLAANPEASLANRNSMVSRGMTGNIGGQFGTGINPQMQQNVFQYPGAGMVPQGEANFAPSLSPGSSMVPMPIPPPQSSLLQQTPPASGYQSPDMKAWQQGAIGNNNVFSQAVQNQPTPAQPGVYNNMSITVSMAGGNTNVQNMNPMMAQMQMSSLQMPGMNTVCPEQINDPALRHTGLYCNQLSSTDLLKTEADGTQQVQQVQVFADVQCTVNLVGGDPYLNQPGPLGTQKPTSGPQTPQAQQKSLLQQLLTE

Compound	inhibition [1]	inhibition [2]	inhibition [3]	inhibition [4]
CCSCCc1nnc(NC(=O)Nc2cccc(C(F)(F)F)c2)s1	47.7% (active)	43.8% (active)	45.9%	28.4% (active)
OCCNc1c2ccccc2nc2ccccc12	4.16%	40.4% (active)	5.64%	42.2% (active)
O=C(N/N=C/c1cc(Cl)cc(Cl)c1O)c1ccncc1	26.5%	40.9% (active)	30.7%	33.7% (active)
CC12CCC(C(=O)N/N=C/c3ccc(O)cc3O)(OC1=O)C2(C)C (stereo not given)	6.17%	16.8%	11.4%	6.4%
COc1ccc(-n2c(=S)[nH]c3cc(C(=O)Nc4ccc(F)cc4)ccc3c2=O)c(OC)c1	19.7%	40.8% (active)	26.5%	44.6% (active)
NC(=O)c1sc2nccc(Nc3ccccc3)c2c1N	70.9% (active)	47.7% (active)	53.8% (active)	39.8% (active)
CC(C)n1c(-c2cccnc2)nc2cnccc21	29.8%	26.9%	38.1%	18.9%
Nc1ccc(Cn2ccc3c4c(N)nc(N)nc4ccc32)cc1	66.1% (active)	32% (active)	67.7% (active)	36.9% (active)
O=c1[nH]c(=S)ccn1C1OC(CO)C(O)C1O (stereo not given)	3.59%	-0.78%	-11.9%	-8.74%
Cc1ccc(NC(=O)NC2CC(=O)N(c3ccc4c(c3)OCCO4)C2)cc1C (stereo not given)	41.9%	33.8% (active)	46%	20.9%
